These results are taken from PubChem BioAssay (NCI).

Molecules are shown by their SMILES. Compounds without any hit were thinned out: in the full panel of roughly 83,000, 20% have a hit.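 Interpretation: 100, growth as untreated; towards 0, rising growth inhibition; 0, no net growth; 0 to -100, cell death. Compounds scoring below 10 were considered active.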 Unmarked numbers belong to inactive results. Activity calls are given as the source filed them.

Assay in all cases: NCI-60 one-dose screen, 48 h (100 = growth as untreated, 0 = no growth, -100 = all killed)
What all share (details): 10 µM

Test [1] has as its system SR leukemia.
Test [2] concerns RPMI-8226 leukemia.
Test [3] concerns OVCAR-8 ovarian.
Test [4] has as its system OVCAR-5 ovarian.
The test system of test [5] is OVCAR-4 ovarian.
The subject of test [6] is SK-OV-3 ovarian.
Test [7] relates to IGROV1 ovarian.
Test [8] concerns OVCAR-3 ovarian.
In test [9] the test system is HS 578T breast.
The subject of test [10] is NCI/ADR-RES ovarian.
The test system of test [11] is T-47D breast.
Test [12] relates to BT-549 breast.
Test [13] deals with MDA-MB-435 melanoma.
Test [14] concerns SW-620 colon.
The subject of test [15] is MCF7 breast.
Test [16] concerns HCT-116 colon.
For test [17], the system named is HCC-2998 colon.
The subject of test [18] is KM12 colon.

Consider `CCc1ccc(Nc2cc(C)nc3nc(C)nn23)cc1`, for which the growth in test [1] is -20.9% (active); in test [2], -35.2% (active); in [3], -69.2% (active); in test [4], 26.4%; in [5], -13.1% (active); in [6] it was 38.3%. The growth in [7] is 32.8%; in test [8], -92.2% (active); in test [9] it was 50.8%; in [10], -29.5% (active); in [11], -68.3% (active); in [12], 40.7%. Besides, the growth in [13] is -97.2% (active); in test [14], -68.9% (active); in test [15], -92% (active); in test [16] it was -90.7% (active); in test [17], -69.8% (active); in [18], 3.49% (active).

Take `CCc1nn2c(-c3ccccc3)c(-c3cc(OC)c(OC)c(OC)c3)nc2s1`: the growth is 59.4% in [1]; 60.2% in test [2]; 88.1% in test [3]; 98.5% in [4]; 68.5% in [5]; 102% in test [6]. Further, the growth in test [7] was 87.3%; in test [8], 92%; in test [9], 69.8%; in test [10], 77.1%; in test [11] it was 72.5%; in test [12], 111%. Moreover, the growth in test [13] is 95.5%; in [14], 83.5%; in test [15], 60.6%; in test [16], 80.8%; in test [17], 91.6%; in test [18], 94.7%.

As to `C[N+]1(CC2CO2)CCCCCC1` (centres undefined), the growth was 106% in [1]; 103% in [2]; 106% in [3]; 95.9% in [4]; 94.3% in test [5]; 113% in [6]. In addition, the growth in test [7] was 112%; in test [8], 104%; in test [9] it was 114%; in [10], 113%; in [11], 116%; in test [12] it was 116%. The growth in test [13] was 102%; in test [14] it was 106%; in test [15] it was 107%; in [16], 103%; in test [17] it was 112%; in [18], 93.9%.

`C#CCNCCCN1C(=O)c2ccc3c4c(ccc(c24)C1=O)C(=O)N(CCCNCC#C)C3=O`: the growth in [1] is -21.1% (active); in [2], 12.5%; in test [3], -31.1% (active); in test [4], -73.6% (active); in test [5], -97.8% (active); in test [6], -42.7% (active). Moreover, the growth is -75.1% (active) in test [7]; -27.6% (active) in test [8]; -22.9% (active) in [9]; -32% (active) in [10]; -52.1% (active) in test [11]; -93.8% (active) in test [12]. Further, the growth in test [13] was -66.9% (active); in [14] it was -59.8% (active); in [15] it was -72.7% (active); in test [16], -25% (active); in test [17] it was -90% (active); in test [18] it was -80.4% (active).

Regarding `Cn1c(=O)c2[nH]c(C(O)c3ccc(Cl)cc3)nc2n(C)c1=O` (centres undefined), the growth in test [1] is 104%; in test [2], 90.6%; in test [3], 97.8%; in test [4], 99.6%; in test [5], 91.3%; in test [6], 101%. Also, the growth in test [7] was 111%; in [8], 109%; in test [9] it was 87.9%; in test [10], 97.9%; in test [11], 101%; in test [12], 93.6%. The growth is 101% in test [13]; 89.5% in test [14]; 96.6% in test [15]; 95% in test [16]; 97.8% in test [17]; 97.3% in [18].

Regarding `C=C[C@]1(C)C=C2C(=O)[C@@]3(O)OC(=O)[C@@]4(CCCC(C)(C)[C@H]34)[C@@]2(O)CC1`, the growth was -11% (active) in [1]; -25.4% (active) in [2]; -56.8% (active) in [3]; -71.7% (active) in test [4]; -74.4% (active) in test [5]; 38.4% in test [6]. Further, the growth was -92.8% (active) in [7]; -90.4% (active) in test [8]; 0.722% (active) in test [9]; -6.84% (active) in [10]; -52.8% (active) in test [11]; -93.7% (active) in [12]. Moreover, the growth was -90.6% (active) in [13]; -42% (active) in [14]; 0.55% (active) in test [15]; -93.4% (active) in [16]; -91.3% (active) in [17]; 8.33% (active) in [18].

On to `COc1cc(-c2n/c(=C\c3c(O)[nH]c4ccccc34)cc3c2=Nc2ccccc2-3)cc(OC)c1OC`, for which the growth is 8.26% (active) in [1]; 25.5% in test [2]; 11.3% in test [3]; 46.4% in test [4]; 26.8% in test [5]; -9.66% (active) in test [6]. In addition, the growth in test [7] was 44.3%; in [8], -16.6% (active); in test [9] it was 3.83% (active); in test [10], 4.78% (active); in [11] it was 51.7%; in test [12] it was 6.59% (active). Besides, the growth in [13] was -7.06% (active); in test [14], 33.4%; in test [15], 3.28% (active); in test [16], 3.38% (active); in test [17], -20.4% (active); in [18] it was 5.99% (active).

Turning to `COc1ccc(COC(=O)CC(C)C)cc1`, the growth in test [1] was 97.1%; in test [2] it was 103%; in test [3] it was 96.1%; in test [4], 100%; in test [5] it was 109%; in [6], 102%. In addition, the growth is 106% in test [7]; 105% in test [8]; 104% in test [9]; 98.8% in test [10]; 96.7% in [11]; 100% in test [12]. Moreover, the growth was 107% in [13]; 105% in test [14]; 99.7% in test [15]; 96.3% in test [16]; 103% in test [17]; 98% in test [18].
